Measured values from PubChem BioAssay.
For some of these results: Measured potencies and affinities stand elsewhere. This is one part of the list. Active and inactive are the calls of the source.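 The calls were made as follows, unless noted: active = membrane potential signal rise above negative control mean plus 3 SD in both duplicates, also active in the earlier TRPC4 screen; inactive = the rest.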

What was measured:
[1] = tested on: TRPC4 beta (transient receptor potential cation channel C4), mouse; assay: activators of mouse TRPC4 channel, confirmation, cell-based, Fluo4 calcium, HEK293 TRPC4beta/mu-opioid, duplicates, 10 µM (AID 2426;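 active = fluorescence ratio normalized to control raised more than 50% in primary screen plus both repeat runs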); conditions: Fluo4 calcium fluorescence, at 10 µM; hits give high values
[2] = tested on: transient receptor potential cation channel C4 beta (TRPC4), mouse; assay: activators of mouse TRPC4 channel, confirmation, cell-based, second round, Fluo4, HEK293 TRPC4beta/mu-opioid, 1 µM (AID 2461;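 active = primary screen active and over 50% activation in each of two duplicate runs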); conditions: Fluo4 calcium fluorescence, at 1 µM; hits give high values
[3] = tested on: TRPC4 (transient receptor potential cation channel C4 beta), mouse; assay: positive allosteric modulators of mouse TRPC4, confirmation, cell-based, second round, Fluo-4, HEK293 TRPC4beta/mu-opioid, 1 µM (AID 2554;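 active = primary screen hit whose fluorescence ratio, in both repeats, exceeds the weak agonist control mean by 3 SD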); conditions: DAMGO EC20, Fluo-4 calcium flux, at 1 µM; hits give high values
[4] = tested on: TRPC4 beta (transient receptor potential cation channel C4), mouse; assay: positive allosteric modulators of mouse TRPC4, confirmation, cell-based, Fluo-4, HEK293 TRPC4beta/mu-opioid (AID 2555;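 active = primary screen hit whose calcium fluorescence ratio, in both repeats, exceeds the weak agonist control mean by 3 SD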); conditions: DAMGO EC20, Fluo-4 calcium flux, at 10 µM; hits give high values
[5] = molecular target: Short transient receptor potential channel 4 (Mus musculus) (UniProt Q9QUQ5); assay: inhibitors of mouse TRPC4 channel, confirmation, cell-based, Fluo4, HEK293 TRPC4beta/mu-opioid (AID 2636;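 active = calcium signal cut by more than 3 SD below the full-agonist control yet still positive, in both repeats and the earlier primary screen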); conditions: DAMGO, Fluo4 calcium flux, at 10 µM; hits give high values
[6] = molecular target: Short transient receptor potential channel 4 (Mus musculus) (UniProt Q9QUQ5); assay: inhibitors of mouse TRPC4 channel, confirmation, cell-based, second round, Fluo4, HEK293 TRPC4beta/mu-opioid, 1 µM (AID 2637;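 active = calcium signal ratio cut to more than 3 SD under the fully stimulated control mean yet still positive, in both repeats and the primary screen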); conditions: Fluo4 calcium flux, DAMGO, at 1 µM; hits give high values
[7] = molecular target: Short transient receptor potential channel 4 (Mus musculus) (UniProt Q9QUQ5); assay: mouse TRPC4 channel activators, dose response, cell-based, HEK293 TRPC4/mu-opioid, Fluo-4 calcium (AID 434937;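 active = primary screen activator hit with a dose response curve and TRPC4 channel activation at any tested dose; inactive = no activation, no dose response, or not a primary hit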)
[8] = molecular target: Short transient receptor potential channel 4 (Mus musculus) (UniProt Q9QUQ5); assay: TRPC4 positive allosteric modulators, dose response, cell-based, HEK293 TRPC4/mu-opioid, Fluo-4 calcium, EC20 DAMGO (AID 434941;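 active = earlier screen potentiator hit that boosts the TRPC4 ion channel at some dose, with a dose response; inactive = no potentiation, no dose response, or not a prior hit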;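 also: calcium entry triggered by an EC20 dose of DAMGO at the co-expressed mu-opioid receptor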)
[9] = molecular target: Short transient receptor potential channel 4 (Mus musculus) (UniProt Q9QUQ5); assay: mouse TRPC4 channel inhibitors, dose response, cell-based, HEK293 TRPC4/mu-opioid, Fluo-4 calcium (AID 434942;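 active = primary screen inhibitor hit that blocks the TRPC4 channel at some tested dose, yielding a dose curve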)
[10] = molecular target: Short transient receptor potential channel 6 (Mus musculus) (UniProt Q61143); assay: inhibition of mouse TRPC6 channel, confirmation, selectivity assay for TRPC4 inhibitor project, cell-based, HEK293, membrane potential dye, duplicate (AID 434948;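 active = active in primary screen and both duplicates, each dropping signal beyond three positive-control SD with fluorescence still positive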); conditions: HEK293 TRPC6, membrane potential dye fluorescence, at 10 µM, stimulated with maximal-effect acetylcholine; hits give high values
[11] = molecular target: Short transient receptor potential channel 6 (Mus musculus) (UniProt Q61143); assay: activation of mouse TRPC6 channel, confirmation, selectivity assay for TRPC4 activator project, cell-based, HEK293, membrane potential dye, duplicate (AID 434950); conditions: HEK293 TRPC6, membrane potential fluorescence, at 10 µM; hits give high values
[12] = molecular target: Short transient receptor potential channel 6 (Mus musculus) (UniProt Q61143); assay: TRPC6 potentiation by TRPC4 potentiator hits, confirmation, selectivity assay for TRPC4 potentiator project, HEK293 cells, membrane potential dye, duplicate (AID 434952;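 active = compound raising the membrane signal above positive-control mean plus 3 SD in both repeats, and a primary screen hit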); conditions: HEK293 TRPC6, membrane potential dye fluorescence, at 10 µM, maximal acetylcholine added after compound; hits give high values
[13] = molecular target: Short transient receptor potential channel 4 (Mus musculus) (UniProt Q9QUQ5); assay: calcium flux activators in TRPC4/5HT1a cells, counter-screen for TRPC4 activator project, cell-based, second counter screen, HEK293 TRPC4/5HT1a, Fluo-4 (AID 434977;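 active = calcium signal rise above buffer-control mean plus 5 SD in both duplicates, and also a hit in the primary screen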); conditions: Fluo-4 calcium flux, at 10 µM; hits give high values
[14] = calcium flux inhibitors in TRPC4/5HT1a cells, confirmation, counter-screen for TRPC4 inhibitor project, cell-based, second counter screen, HEK293 TRPC4/5HT1a, Fluo-4 (AID 434978;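 active = primary screen active whose calcium signal fell more than 3 SD beyond the full-serotonin control mean in both duplicate plates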;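 also: serotonin given first at submaximal then at maximal dose after compound preincubation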); conditions: Fluo-4 calcium flux, at 10 µM, serotonin added to trigger calcium flux; hits give high values
[15] = tested on: TRPC4 (mouse), co-expressed with 5HT1a in HEK293; assay: calcium flux potentiators in TRPC4/5HT1a cells, confirmation, counter-screen for TRPC4 potentiator project, cell-based, second counter screen, HEK293 TRPC4/5HT1a, Fluo-4 (AID 434979;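 active = signal rise over 3 SD above mean of control wells given weak agonist, in both repeats and first screen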); conditions: Fluo-4 calcium flux, at 10 µM, serotonin added at its EC20 dose; hits give high values
[16] = calcium flux activation in mu-opioid HEK293 cells, confirmation, counter-screen for TRPC4 activator project, cell-based, HEK293 mu-opioid receptor line (AID 449723;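 active = hit in primary screen, with calcium signal over 5 SD above buffer well mean in both duplicates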;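 also: counter screen cells carry the mu-opioid receptor alone and lack TRPC4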); conditions: Fluo-4 calcium fluorescence, at 10 µM; hits give high values
[17] = calcium flux enhancement in mu-opioid HEK293 cells, confirmation, counter-screen for TRPC4 allosteric potentiator project, cell-based, HEK293 mu-opioid receptor line (AID 449724;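 active = calcium signal rise more than 3 SD above the low-dose agonist control mean, in both duplicate plates and the primary screen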); conditions: Fluo-4 calcium flux, at 10 µM, compound added before EC20 DAMGO stimulus; hits give high values
[18] = nonspecific thallium flux increase in parental CHO-K1, confirmation, counter-screen for KCNQ2 potentiator project, cell-based, FluxOR thallium flux, duplicate (AID 2282;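 active = signal rise of at least 3 SD above the untreated control mean, in both duplicate wells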;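 also: counter screen of KCNQ2 potentiator hits so any rise reflects channel-independent effects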); conditions: parental CHO-K1 cells, FluxOR thallium flux fluorescence; at 10 µM; hits give high values; zero = vehicle mean+3SD, 100% = vehicle-minus-blank window
[19] = molecular target: Potassium voltage-gated channel subfamily KQT member 1 (Homo sapiens) (UniProt P51787); assay: human KCNQ1 channel potentiation off-target, confirmation, selectivity assay for KCNQ2 potentiator project, cell-based, CHO, FluxOR thallium flux (AID 2283;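 active = fluorescence ratio rise of at least 3 SD of vehicle wells above their mean, in both replicate wells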;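 also: 0% = vehicle mean plus 3 SD and 100% = vehicle minus unstimulated blank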); conditions: CHO KCNQ1 stable, FluxOR thallium flux fluorescence; at 10 µM; hits give high values; beyond 3SD, as % of vehicle-control signal
[20] = molecular target: Potassium voltage-gated channel subfamily KQT member 2 (Rattus norvegicus) (UniProt O88943); assay: rat KCNQ2 channel potentiators, confirmation, cell-based, CHO, FluxOR thallium flux, duplicate (AID 2287;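 active = fluorescence ratio rising 3 SD or more over the vehicle control mean in both replicates, plus primary screen hit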;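 also: peak minus minimum thallium fluorescence divided by baseline after K/Tl stimulus; 0% = vehicle mean plus 3 SD and 100% = vehicle minus unstimulated blank difference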); conditions: CHO-KCNQ2 cells, FluxOR thallium flux fluorescence; at 10 µM; hits give high values
Chain of Potassium voltage-gated channel subfamily KQT member 2 (Rattus norvegicus) (O88943 whole entry, looked up): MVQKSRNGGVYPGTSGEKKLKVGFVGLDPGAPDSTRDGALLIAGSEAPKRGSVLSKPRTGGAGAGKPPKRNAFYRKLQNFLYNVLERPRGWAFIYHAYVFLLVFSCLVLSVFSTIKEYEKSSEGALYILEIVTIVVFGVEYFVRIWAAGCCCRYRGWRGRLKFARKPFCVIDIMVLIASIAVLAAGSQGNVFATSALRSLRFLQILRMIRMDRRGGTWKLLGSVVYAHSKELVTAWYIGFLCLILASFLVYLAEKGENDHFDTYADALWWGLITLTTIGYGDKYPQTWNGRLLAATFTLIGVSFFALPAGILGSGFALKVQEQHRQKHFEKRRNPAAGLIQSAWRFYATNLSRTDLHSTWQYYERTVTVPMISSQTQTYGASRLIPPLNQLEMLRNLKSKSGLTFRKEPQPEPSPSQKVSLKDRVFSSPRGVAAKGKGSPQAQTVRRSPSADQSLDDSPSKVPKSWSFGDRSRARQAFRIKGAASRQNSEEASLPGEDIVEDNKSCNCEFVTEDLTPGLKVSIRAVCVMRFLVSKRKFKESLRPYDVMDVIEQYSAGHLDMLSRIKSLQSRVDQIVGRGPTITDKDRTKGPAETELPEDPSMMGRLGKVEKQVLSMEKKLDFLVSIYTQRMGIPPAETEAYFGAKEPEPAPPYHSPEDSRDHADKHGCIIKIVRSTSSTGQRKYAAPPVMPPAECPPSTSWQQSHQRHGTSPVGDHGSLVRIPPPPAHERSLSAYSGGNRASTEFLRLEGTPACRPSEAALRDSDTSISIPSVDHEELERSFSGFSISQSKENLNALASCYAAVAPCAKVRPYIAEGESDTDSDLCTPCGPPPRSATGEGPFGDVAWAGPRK

Chain of Short transient receptor potential channel 4 (Mus musculus) (Q9QUQ5 whole entry, looked up): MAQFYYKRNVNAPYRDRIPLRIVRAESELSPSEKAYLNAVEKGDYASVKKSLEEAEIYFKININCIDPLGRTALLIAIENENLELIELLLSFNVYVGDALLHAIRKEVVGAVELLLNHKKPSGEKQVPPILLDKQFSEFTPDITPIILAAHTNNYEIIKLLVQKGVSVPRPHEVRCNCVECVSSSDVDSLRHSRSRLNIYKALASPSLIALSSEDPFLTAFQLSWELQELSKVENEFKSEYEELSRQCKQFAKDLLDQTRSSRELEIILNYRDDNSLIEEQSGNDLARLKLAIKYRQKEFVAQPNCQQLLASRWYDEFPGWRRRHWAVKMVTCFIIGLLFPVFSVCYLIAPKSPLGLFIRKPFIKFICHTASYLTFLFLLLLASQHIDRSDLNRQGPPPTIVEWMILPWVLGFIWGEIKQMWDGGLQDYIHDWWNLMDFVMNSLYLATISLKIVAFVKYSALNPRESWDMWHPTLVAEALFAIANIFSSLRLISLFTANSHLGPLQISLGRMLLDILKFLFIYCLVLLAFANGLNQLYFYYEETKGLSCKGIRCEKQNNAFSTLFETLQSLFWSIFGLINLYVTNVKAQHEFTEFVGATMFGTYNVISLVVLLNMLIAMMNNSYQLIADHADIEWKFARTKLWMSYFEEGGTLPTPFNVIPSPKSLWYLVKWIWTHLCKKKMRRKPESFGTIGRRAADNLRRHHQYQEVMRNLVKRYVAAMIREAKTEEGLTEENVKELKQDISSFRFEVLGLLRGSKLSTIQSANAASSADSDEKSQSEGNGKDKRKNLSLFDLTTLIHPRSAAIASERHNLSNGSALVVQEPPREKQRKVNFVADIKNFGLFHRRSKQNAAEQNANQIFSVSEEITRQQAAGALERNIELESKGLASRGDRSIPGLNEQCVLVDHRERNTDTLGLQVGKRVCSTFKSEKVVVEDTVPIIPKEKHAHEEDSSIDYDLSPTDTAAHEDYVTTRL
Chain of Short transient receptor potential channel 6 (Mus musculus) (Q61143 whole entry, looked up): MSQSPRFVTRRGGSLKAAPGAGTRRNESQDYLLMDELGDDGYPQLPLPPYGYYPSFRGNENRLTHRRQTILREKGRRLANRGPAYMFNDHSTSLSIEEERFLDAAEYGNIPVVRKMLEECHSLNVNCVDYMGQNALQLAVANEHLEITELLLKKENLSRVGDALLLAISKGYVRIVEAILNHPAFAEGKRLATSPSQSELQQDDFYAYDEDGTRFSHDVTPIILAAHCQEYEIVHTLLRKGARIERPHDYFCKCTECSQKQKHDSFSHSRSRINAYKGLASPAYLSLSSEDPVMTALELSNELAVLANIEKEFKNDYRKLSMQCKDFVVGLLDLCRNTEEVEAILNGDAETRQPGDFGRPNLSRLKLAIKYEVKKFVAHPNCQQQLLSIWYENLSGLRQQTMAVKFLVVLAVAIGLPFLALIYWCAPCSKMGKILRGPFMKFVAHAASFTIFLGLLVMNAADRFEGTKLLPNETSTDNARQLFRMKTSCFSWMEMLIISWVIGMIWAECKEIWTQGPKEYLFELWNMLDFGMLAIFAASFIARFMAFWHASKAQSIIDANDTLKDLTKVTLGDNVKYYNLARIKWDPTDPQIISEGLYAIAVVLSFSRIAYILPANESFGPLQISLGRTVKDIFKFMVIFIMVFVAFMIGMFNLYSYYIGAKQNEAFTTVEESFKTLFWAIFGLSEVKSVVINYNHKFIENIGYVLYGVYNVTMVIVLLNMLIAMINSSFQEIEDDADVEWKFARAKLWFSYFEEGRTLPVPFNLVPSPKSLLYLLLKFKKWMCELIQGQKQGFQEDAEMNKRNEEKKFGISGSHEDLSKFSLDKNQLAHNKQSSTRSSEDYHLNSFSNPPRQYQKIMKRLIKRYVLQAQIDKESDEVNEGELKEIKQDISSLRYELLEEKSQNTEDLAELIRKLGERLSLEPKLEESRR
Chain of Potassium voltage-gated channel subfamily KQT member 1 (Homo sapiens) (P51787 whole entry, looked up): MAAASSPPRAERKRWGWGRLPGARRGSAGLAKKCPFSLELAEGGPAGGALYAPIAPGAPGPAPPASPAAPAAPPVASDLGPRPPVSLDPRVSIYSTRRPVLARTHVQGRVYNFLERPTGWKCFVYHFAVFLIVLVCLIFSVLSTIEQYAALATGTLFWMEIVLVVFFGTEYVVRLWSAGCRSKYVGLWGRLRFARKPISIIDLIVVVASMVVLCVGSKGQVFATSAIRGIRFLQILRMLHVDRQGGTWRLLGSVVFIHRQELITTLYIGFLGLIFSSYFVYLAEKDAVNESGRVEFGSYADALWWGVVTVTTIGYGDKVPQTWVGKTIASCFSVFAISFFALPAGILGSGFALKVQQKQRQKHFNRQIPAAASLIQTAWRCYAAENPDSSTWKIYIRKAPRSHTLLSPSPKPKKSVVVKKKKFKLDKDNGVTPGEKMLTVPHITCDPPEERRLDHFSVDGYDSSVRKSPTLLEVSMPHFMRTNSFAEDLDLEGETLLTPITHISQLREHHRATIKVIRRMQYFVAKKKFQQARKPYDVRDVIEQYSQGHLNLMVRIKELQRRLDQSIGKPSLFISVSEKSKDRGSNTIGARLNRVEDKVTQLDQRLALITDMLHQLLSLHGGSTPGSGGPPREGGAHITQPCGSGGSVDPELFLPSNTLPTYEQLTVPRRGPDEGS

CCCCOc1ccc(CSC(=N)N)cc1[N+](=O)[O-]
inactive: outcome [1] | outcome [2] | outcome [3] | outcome [4] | outcome [5] | outcome [6] | outcome [7] | outcome [8] | outcome [9] | outcome [10] | outcome [11] | outcome [12] | outcome [13] | outcome [14] | outcome [16] | outcome [17]
active: potentiation [15] 22.3%

CN(C)C(CNc1ccc(C(N)=O)cc1[N+](=O)[O-])c1ccccc1 (stereo unspecified)
inactive: outcome [1] | outcome [2] | outcome [3] | outcome [4] | outcome [5] | outcome [6] | outcome [7] | outcome [8] | outcome [9] | outcome [10] | outcome [11] | outcome [12] | outcome [13] | outcome [14] | outcome [15] | outcome [16] | outcome [17]

CC(C)(C)c1ccc(-c2nnc3sc(-c4ccccn4)nn23)cc1
inactive: outcome [1] | outcome [2] | outcome [3] | outcome [5] | outcome [6] | outcome [7] | outcome [8] | outcome [9] | outcome [10] | outcome [11] | outcome [12] | outcome [13] | outcome [14] | outcome [15] | outcome [16] | outcome [17]
active: potentiation [4] 68%

COc1ccc(CCN2C(=S)N(C)C(=O)C2CC(=O)Nc2ccc(F)cc2)cc1 (stereo unspecified)
inactive: outcome [1] | outcome [2] | outcome [3] | outcome [4] | outcome [5] | outcome [6] | outcome [7] | outcome [8] | outcome [9] | outcome [10] | outcome [11] | outcome [12] | outcome [13] | outcome [14] | outcome [15] | outcome [16] | outcome [17]

O=c1c2ccccc2nc(COc2ccccc2)n1/N=C/c1cc([N+](=O)[O-])ccc1O
active: potentiation [3] 11% | potentiation [4] 23% | potentiation [15] 10.5%
inactive: outcome [1] | outcome [2] | outcome [5] | outcome [6] | outcome [7] | outcome [8] | outcome [9] | outcome [10] | outcome [11] | outcome [12] | outcome [13] | outcome [14] | outcome [16] | outcome [17]

Cc1ccc(CS(=O)(=O)c2ncc(Cl)c(C(=O)Nc3nnc(C)s3)n2)cc1
active: activity increase over 3SD of controls [18] 30.6% | activation over 3SD threshold [19] 79.7%
inactive: potentiation, less the hit threshold [20] -85.4%

CC(C)(C)NCc1cc(Cl)ccc1OCc1cccs1
inactive: outcome [1] | outcome [2] | outcome [3] | outcome [4] | outcome [5] | outcome [6] | outcome [7] | outcome [8] | outcome [9] | outcome [10] | outcome [11] | outcome [12] | outcome [13] | outcome [14] | outcome [15] | outcome [16] | outcome [17]

O=C1CC(NS(=O)(=O)c2cccs2)CN1c1ccccc1 (stereo unspecified)
inactive: outcome [1] | outcome [2] | outcome [3] | outcome [5] | outcome [6] | outcome [7] | outcome [8] | outcome [9] | outcome [10] | outcome [11] | outcome [12] | outcome [13] | outcome [14] | outcome [16] | outcome [17]
active: potentiation [4] 14% | potentiation [15] 29.8%

CC(Sc1nc2sc3c(c2c(=O)n1-c1ccccc1)CCCC3)C(=O)O (stereo unspecified)
active: potentiation [4] 12% | potentiation [15] 22.2%
inactive: outcome [1] | outcome [2] | outcome [3] | outcome [5] | outcome [6] | outcome [7] | outcome [8] | outcome [9] | outcome [10] | outcome [11] | outcome [12] | outcome [13] | outcome [14] | outcome [16] | outcome [17]

CCOC(=O)c1ccc(NC(=S)N2CCSC2c2ccc(Cl)cc2)cc1 (stereo unspecified)
active: potentiation [4] 21% | potentiation [15] 26.4%
inactive: outcome [1] | outcome [2] | outcome [3] | outcome [5] | outcome [6] | outcome [7] | outcome [8] | outcome [9] | outcome [10] | outcome [11] | outcome [12] | outcome [13] | outcome [14] | outcome [16] | outcome [17]

C=CCn1c(SCCN2CCCC2)nc2c([nH]c3ccccc32)c1=O
active: potentiation [3] 21%
inactive: outcome [1] | outcome [2] | outcome [4] | outcome [5] | outcome [6] | outcome [7] | outcome [8] | outcome [9] | outcome [10] | outcome [11] | outcome [12] | outcome [13] | outcome [14] | outcome [15] | outcome [16] | outcome [17]

Cc1ccc(Cn2c(=N)c(C(=O)NCCN3CCOCC3)cc3c(=O)n4ccccc4nc32)cc1
inactive: outcome [1] | outcome [2] | outcome [3] | outcome [5] | outcome [6] | outcome [7] | outcome [8] | outcome [9] | outcome [10] | outcome [11] | outcome [12] | outcome [13] | outcome [14] | outcome [15] | outcome [16] | outcome [17]
active: potentiation [4] 31%

CC1CCC2C(C1)c1sc(=O)[nH]c1SC2(C)C (stereo unspecified)
inactive: outcome [1] | outcome [2] | outcome [3] | outcome [4] | outcome [5] | outcome [6] | outcome [7] | outcome [8] | outcome [9] | outcome [10] | outcome [11] | outcome [12] | outcome [13] | outcome [14] | outcome [15] | outcome [16] | outcome [17]

NC(=O)C(c1cccc(Cl)c1)c1ncc(C(F)(F)F)cc1Cl (stereo unspecified)
inactive: outcome [1] | outcome [2] | outcome [3] | outcome [4] | outcome [5] | outcome [6] | outcome [7] | outcome [8] | outcome [9] | outcome [10] | outcome [11] | outcome [12] | outcome [13] | outcome [14] | outcome [16] | outcome [17]
active: potentiation [15] 7.72%

CC(=O)c1ccc(OCC(O)CN2CCN(S(=O)(=O)c3c(C)cc(C)cc3C)CC2)cc1 (stereo unspecified)
active: potentiation [3] 20% | potentiation [4] 23% | potentiation [15] 27.2%
inactive: outcome [1] | outcome [2] | outcome [5] | outcome [6] | outcome [7] | outcome [8] | outcome [9] | outcome [10] | outcome [11] | outcome [12] | outcome [13] | outcome [14] | outcome [16] | outcome [17]
